In PubChem BioAssay (NCATS):
Activity calls are given as the source filed them. Where a call stands in place of a potency, no number is given. The call rests on the fitted dose curve; in most records, active means well fitted inhibition curve with a large enough effect; inconclusive means small, poorly fitted or top-dose-only effect; inactive means flat fitted curve, though single readings scatter.

Tested on: Nanoluciferase (engineered Oplophorus gracilirostris luciferase)
Assay: Primary Nanoluciferase (NLuc) qHTS assay for identification of artifact compounds. (AID 1845222)
Settings: NLuc-conditioned medium, Nano-Glo luminescence, 5 min; series mostly up to 54.1 µM
Summary of the method: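 Luminescence from secreted NLuc (filtered, 1:55-diluted S16 cell medium) read 5 min after Nano-Glo substrate; compounds preincubated 15 min, RT. Hill fits of inhibition normalized to DMSO and no-enzyme.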

**Q.** Which Potency does the source give for CC1=CC(=O)[C@@H](O)[C@@]2(C)C1C[C@H]1OC(=O)[C@H](O)[C@@]3(O)[C@@H](C)[C@@H](O)[C@H](O)C2[C@@]13C (some centres undefined) here?
**A.** The Potency was “inactive”.

**Q.** For CN(Cc1cccc(-c2ccncc2)c1)C(=O)Oc1ccc(-c2ccc(C(N)=O)cc2)cc1, which Potency is on record?
**A.** The Potency was “inactive”.

**Q.** How did the Potency turn out when CN(C(=O)C(c1ccccc1)c1ccccc1)[C@H](CN1CC[C@H](O)C1)c1ccccc1 was run?
**A.** Its Potency is “inactive”.

**Q.** Fc1cc(F)c2c(c1)C1C=CCC1C(c1cccnc1)N2 (centres undefined) was tested. Which Potency did it give?
**A.** Its Potency is “inactive”.

**Q.** Which activity, negative = inhibition does the source give for C/C=C(\C)C(=O)OC1CC2C(CC=C3CC(OC4CC(OC)C(OC5CC(OC)C(OC6CC(OC)C(OC7CC(OC)C(O)C(C)O7)C(C)O6)C(C)O5)C(C)O4)CCC32C)C2(O)CCC(C(C)=O)C12C (centres undefined) here?
**A.** The activity, negative = inhibition was 1.71% [at 11.6 µM] (inactive).

**Q.** For CN=C(NS(=O)(=O)c1ccc(Cl)cc1)N1C[C@H](c2ccccc2)C(c2ccc(Cl)cc2)=N1, which Potency is on record?
**A.** Its Potency is “inactive”.

**Q.** With COC1CC(O[C@H]2CC[C@@]3(C)C(CCC4C3CC[C@]3(C)C(C5=CC(=O)OC5)CCC43O)C2)OC(C)C1OC1OC(COC2OC(CO)C(O)C(O)C2O)C(O)C(O)C1O (some centres undefined) as the molecule, how does the activity, negative = inhibition read?
**A.** Its activity, negative = inhibition is 0.592% [at 11.6 µM] (inactive).

**Q.** For C[C@@H]1O[C@@H](OC2CCC3(C=O)C(CCC4C3CCC3(C)C(C5=CC(=O)OC5)C(O)CC43O)C2)[C@H](O)[C@H](O)[C@H]1O[C@@H]1O[C@H](CO)[C@@H](O)[C@H](O)[C@H]1O (some centres undefined), which Potency is on record?
**A.** The Potency was “inactive”.

**Q.** For CC12CCC3C(C1)c1c(cc(O)c(C(=O)c4ccccc4)c1OC3(C)C)O2 (centres undefined), which Potency is on record?
**A.** Its Potency is “inactive”.

**Q.** How did the Potency turn out when C=C1C(=O)CC2OC2(C)CC2OC(=O)C(=C)C2C(O)C1OC(=O)/C(C)=C\C (centres undefined) was run?
**A.** Its Potency is “inactive”.

**Q.** CN1C(=O)[C@@H](Cc2c[nH]c3ccccc23)N=C(c2ccccc2F)c2ccccc21 was tested. Which Potency did it give?
**A.** Its Potency is “inactive”.

**Q.** For CCCCCCC1C(=O)O[C@H](C)[C@H](NC(=O)c2cccc(NC=O)c2O)C(=O)O[C@@H](C)[C@@H]1OC(=O)CC(C)C (some centres undefined), which Potency is on record?
**A.** Its Potency is “inactive”.

**Q.** With C=C(C)[C@@]12O[C@@H]1[C@@]1(C)C(=CC2=O)CC[C@@H](OC(C)=O)[C@@H]1C as the molecule, how does the Potency read?
**A.** The Potency was “inactive”.

**Q.** CC(C)[C@H]1OC(=O)[C@H](Cc2ccccc2)N(C)C(=O)[C@@H](C(C)C)OC(=O)[C@H](Cc2ccccc2)N(C)C(=O)[C@@H](C(C)C)OC(=O)[C@H](Cc2ccccc2)N(C)C1=O was tested. Which Potency did it give?
**A.** The Potency was “inactive”.

**Q.** Which Potency does the source give for CC[C@H](O)[C@@H](C)[C@H]1O[C@@H]1C[C@H](C)/C=C/C=C(\C)[C@H]1OC(=O)C[C@H](O)CC[C@@](C)(O)[C@@H](OC(C)=O)/C=C/[C@@H]1C here?
**A.** Its Potency is “inactive”.

**Q.** With C=C1C2(C)CC3C(C)(O)C4=CC(=O)OC(C)(C)C4=CCC3(C)C13C(=O)OC(C)C3(O)C2=O (centres undefined) as the molecule, how does the Potency read?
**A.** Its Potency is “inactive”.

**Q.** How did the Potency turn out when CN(C)[C@@H]1C(=O)C(C(N)=O)=C(O)[C@@]2(O)C(=O)C3=C(O)c4c(O)ccc(Cl)c4[C@@](C)(O)C3C[C@@H]12 (some centres undefined) was run?
**A.** The Potency was “inactive”.

**Q.** For CC(=O)O[C@H]1C[C@]2(O)[C@@H]3CC[C@@H]4C[C@@H](O)CC[C@]4(C)[C@H]3CC[C@]2(C)[C@H]1c1ccc(=O)oc1, which Potency is on record?
**A.** The Potency was “inactive”.

**Q.** Which Potency does the source give for CN1CCC2=C(C1)c1ccccc1Cc1ccccc12 here?
**A.** Its Potency is “inactive”.

**Q.** Which Potency does the source give for C=C(C)C(=O)O[C@H]1[C@@H]2[C@H](C)C(=O)O[C@@H]2C[C@@H](C)[C@@H]2C=CC(=O)[C@]21C here?
**A.** Its Potency is “inactive”.

**Q.** CCOc1ccc(Oc2ccc(OCc3cc(F)ccc3F)cc2)c(N)c1 was tested. Which Potency did it give?
**A.** Its Potency is “inactive”.

**Q.** How did the Potency turn out when CCN1C[C@]2(COC)CC[C@H](O)[C@@]34C5C[C@@H]6[C@@H](OC)C[C@@](OC(C)=O)(C5[C@@H]6OC(C)=O)[C@H]([C@H](OC)C23)[C@@H]14 (some centres undefined) was run?
**A.** The Potency was “inactive”.

**Q.** Which Potency does the source give for CC(C)[C@H](NC(=O)c1nn(Cc2ccc(F)cc2)c2ccccc12)C(N)=O here?
**A.** The Potency was “inactive”.

**Q.** Which Potency does the source give for CCCN(CCC)[C@@H]1CCc2ccc3[nH]c(C#N)cc3c2C1 here?
**A.** The Potency was “inactive”.

**Q.** For Cc1ccc2c(c1)[C@H]1CN(C)CC[C@H]1N2C(=O)CSc1nnnn1-c1ccc(Cl)cc1, which Potency is on record?
**A.** Its Potency is “inactive”.

**Q.** With COC1CCCC(C)OC(=O)Cc2cc(O)cc(O)c2C(=O)C1 (centres undefined) as the molecule, how does the Potency read?
**A.** Its Potency is “inactive”.

**Q.** Which Potency does the source give for CC(=O)OC[C@]12[C@H](OC(C)=O)C(=O)[C@@H]3[C@@H](O)[C@@]14O[C@@]3(C)COC(=O)c1cccnc1[C@@H](C)[C@H](C)C(=O)O[C@@H]([C@H](OC(C)=O)[C@@H]2OC(C)=O)[C@]4(C)O here?
**A.** Its Potency is “inactive”.

**Q.** How did the Potency turn out when C#C[C@]1(O)CC[C@H]2[C@@H]3CC[C@H]4Cc5nc6nc7ccccc7n6cc5C[C@]4(C)[C@H]3CC[C@@]21C was run?
**A.** Its Potency is “inactive”.

**Q.** For CN1C(=O)N(c2ccc(C#N)c(C(F)(F)F)c2)C(=O)[C@@]1(CO)c1ccccc1, which Potency is on record?
**A.** Its Potency is “inactive”.
